Among the data in PubChem BioAssay (NCI) are growth values, retold here.

Where “and” joins values, the source holds several entries; their conditions need not be identical. Equal entries are not always repeated. The panel holds about 83,000 compounds, 20% with a hit somewhere; the sample as a whole holds those more often.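 Testing used 96-well plates and a 48-hour single-concentration exposure. Example: -40 means 40% of the starting cells died.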 Unmarked numbers belong to inactive results. Calls of active or inactive are those of the source. Rule for the calls: active = growth percent below 10; inactive = the rest.

The subject of this test is HL-60(TB) leukemia. The experiment in a line: NCI-60 one-dose screen, 48 h (100 = growth as untreated, 0 = no growth, -100 = all killed). The conditions noted are these: 10 µM unless noted.
Regarding `CSC1=NC(=Nc2c(C)cccc2C)C2(CCC(C(C)(C)C)CC2)N1c1ccc(Cl)cc1` (configuration not stated), the growth is 53.4%. Under `N#Cc1c(-c2cccs2)cc(-c2cccnc2)[nH]c1=O` stands 97.6%; under `CCCCCCCCCCCCCCCCOP(=O)([O-])OCC[N+](C)(C)C`, -29.6% (active). `O=C(CCN1C(=O)/C(=C/c2ccc(O)cc2)SC1=S)Nc1ccccc1`: the growth was 61.2%. As to `CN1CCN(Cc2ccc(NC(=O)c3cncc(C#Cc4cnccc4C(F)(F)F)c3)cc2C(F)(F)F)CC1`, the growth was 38.4%. The result for `O=C1/C(=C/c2ccc(O)cc2)Cc2ccc(Cl)cc21` reads 60.1%; that for `COc1ccc(-c2ccccc2)cc1C(=O)c1ccc(-c2ccccc2)cc1`, 71.4%; that for `COC(=O)CC1=C(c2ccc([N+](=O)[O-])cc2)CCC1=O`, 100%. The result for `COc1ccc2c(c1)C(=O)/C(=C/c1cccc(OCC(=O)c3ccccc3)c1)O2` reads -80.5% (active). The result for `O=C(Nc1cccc(Cl)c1)Nc1cccc(Cn2c(=O)[nH]c3ccc(Oc4ncccn4)cc3c2=O)c1` reads 45.3%; that for `C=CCc1cc(C(C)=O)cc(OC)c1O`, 71.1%. In the case of `O=S(=O)(NCCCNc1nccc(-c2c(-c3ccc(F)c(O)c3)nc3occn23)n1)c1ccc(Cl)cc1`, the growth is 94.2%. For `CC(C)(C)c1ccc(S(=O)(=O)Oc2ccc3c4c(c(=O)oc3c2)CCCCC4)cc1`, the growth was 52%. Under `O=C1Nc2ccc(Br)cc2/C1=N/c1n[nH]c(=S)s1` stands 99.2%; under `C#Cc1cccc(Nc2ncnc3ccc(-c4cncc(NS(C)(=O)=O)c4)cc23)c1`, 4% (active); under `CCN(CC)CCCC(C)N=c1cc(Nc2cc(=NC(C)CCCN(CC)CC)c3cc(OC)ccc3o2)oc2ccc(OC)cc12` (configuration not stated), -65.3% (active). Regarding `Cc1ccc2nc(C)c(-c3nnc(SCc4ccc(C#N)cc4)o3)n2c1`, the growth was 111%. With `Cn1c(-c2nonc2NC(=O)c2ccc(F)cc2)nc2ccccc21`, the growth was -30.1% (active). The result for `O=C1c2cc(Cl)ccc2S(=O)(=O)c2c(NCCCNCCO)nc3ccccc3c21` reads -27% (active); that for `C=CC(=O)NCc1ccc(Nc2nccc(-c3ccc(N4CCCC4)c(C#N)c3)n2)cc1`, -12.9% (active). The result for `COc1ccc(OC)c(/C=C2\Oc3cc(OCCN4CCC(Cc5ccccc5)CC4)ccc3C2=O)c1` reads 98.2%; that for `CC1SC(=S)N(c2ccc(Cl)cc2)C1=O` (configuration not stated), 82.7% and 98.2%; that for `CC[C@H](C)C(=O)O[C@H]1CCC=C2C=C[C@H](C)C(CCC3C[C@@H](O)CC(=O)O3)[C@H]21` (some centres not stated), 97.8%. Regarding `Cc1ccc(-c2nc3nc(-c4ccc(F)cc4)nc(N4CCNCC4)c3o2)cc1`, the growth was -69.1% (active).

Take `Oc1ccc(/C=N/Nc2nnc(N/N=C/c3ccc(O)cc3O)c3ccccc23)c(O)c1`: the growth was -62.2% (active). Under `COc1ccc(-c2coc3c(CO)c(O)ccc3c2=O)cc1` stands -24.9% (active); under `C#Cc1ccc(NC(=O)c2ccc(/C=C/C(=O)c3nccn3C)cc2)cc1`, -27.2% (active). With `COc1ccc(/C=C(\C#N)c2ccc([N+](=O)[O-])cc2)c2ccccc12`, the growth was 85.4%. Take `N#Cc1c(-c2ccc(F)cc2)nc(N=Nc2c(O)[nH]c3ccc(Cl)cc23)nc1N1CCOCC1`: the growth is 73.3%. With `COc1cc(-c2ncn(/C=C\C(=O)OC(C)C)n2)cc(C(F)(F)F)c1`, the growth was 7.55% (active). Under `COc1cc(CNC(=O)CCCCC[P+](c2ccccc2)(c2ccccc2)c2ccccc2)c(OC)c2c1OCO2` stands -2.75% (active); under `CCOC(=O)c1c2c(n3cccc(F)c13)C(=O)c1ncccc1C2=O`, -25.8% (active); under `C=C(C)[C@@H]1CC[C@]2(C(=O)NCCNCCN)CC[C@]3(C)[C@H](CC[C@@H]4[C@@]5(C)C/C(=C/c6ccncc6)C(=O)C(C)(C)[C@@H]5CC[C@]43C)[C@@H]12`, 74.1%. `COc1cc(-c2nc(SC(C)C)nc(Nc3cccc(C)c3)c2C#N)cc(OC)c1OC`: the growth was 98.3%. Under `CC1=Nc2cnc(Nc3ccc(OCCN4CCCCC4)cc3)nc2Nc2ccccc21` stands 65.1%; under `COc1ccc(Nc2nc(SCC(C)C)nc(-c3ccc(F)cc3)c2C#N)cc1`, 38.4%.

For `CCN(CC)CCNC(=O)c1c(C)[nH]c(/C=C2\C(=O)Nc3cc(NC(=O)NC(=O)c4ccc(OC)cc4F)ccc32)c1C`, the growth is 95.9%.
